Inconclusive results are not listed. Calls of active or inactive are those of the source.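 How the source made its calls, unless noted: active means efflux inhibition above 0.42, the validation set average plus 4 SD; inconclusive means no clear call, values can overlap the other calls; inactive means the rest.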

This note sets out measurements from PubChem BioAssay.

A short description of assay [1]: rapamycin-like changes in RPL19A-GFP expression – cell-based, S. cerevisiae, multiplex flow cytometry, primary screen (AID 1862; in the data active means percent of DMSO control GFP below about 86%;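 further: lower values mimic rapamycin by blocking the RPL19A rise seen in DMSO cells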). The settings on record: S. cerevisiae RPL19A-GFP strain, flow cytometry fluorescence, 3 h; at 10 µM; stronger effect = lower value.
Assay [2] can be described thus: TOR pathway GLN3 branch reporter MEP2-GFP changes – S. cerevisiae, multiplex flow cytometry, primary screen (AID 1867;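 active means GFP response, as percent of the DMSO control, above the screen-wide mean plus 3 SD, about 139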;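 further: median GFP channel fluorescence of barcode-gated MEP2-GFP cells measured by flow cytometry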). Particulars: S. cerevisiae MEP2-GFP strain, 3 h, at 10 µM, stronger effect = higher value, 100% means same as DMSO wells. (In general: In flow cytometry, cells or beads pass a laser one at a time.)
The nature of assay [3]: TOR pathway RTG branch CIT2 reporter changes – S. cerevisiae, GFP fusion, multiplex flow cytometry, primary screen (AID 1870;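 active means percent response above a set limit, the screen-wide mean plus 3 SD, cut at about 130% in these data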;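 further: barcoded CIT2-GFP strain pooled with four other GFP strains with rapamycin as positive control; median GFP fluorescence per well over plate mean of DMSO wells so 100% = DMSO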). The settings on record: S. cerevisiae CIT2-GFP expression, 3 h, at 10 µM, stronger effect = higher value.
Assay [4] is described as follows: TOR pathway LAP4-GFP level changes – S. cerevisiae, multiplex flow cytometry, primary screen (AID 1873;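 active means GFP signal, as percent of the solvent control, above the screen mean plus 3 SD, about 149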). The settings on record: S. cerevisiae LAP4-GFP expression, 3 h, at 10 µM, stronger effect = higher value.
A short description of assay [5]: yeast AGP1-GFP level changes, GLN3 branch – cell-based, multiplex flow cytometry, S. cerevisiae, primary screen (AID 1887;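 active means GFP signal above the screen-wide mean plus 3 SD, that is over about 124.5% of the solvent control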;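 further: AGP1-GFP fusion strain of S. cerevisiae within a five-strain barcoded multiplex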). The settings on record: 3 h, at 10 µM, stronger effect = higher value.
Assay [6] can be described thus: reduced mouse 2C T cell binding to pMHC/ICAM-1 vesicles – MLPCN validation set, flow cytometry, LFA-1/ICAM-1 modulator project, pilot screen (AID 2523;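 active means response below a set limit, under 55% cells CD8-positive and vesicle-bound, and CD8 cells' 90th-percentile brightness under 279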;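 on vesicle binding response: mean PE anti-B7-1 fluorescence of CD8+ cells relative to row control; 100% = QL9-loaded vesicles with DMSO vehicle in the same plate row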). The settings on record: 2C mouse CD8+ T cells, at 7 µM, stronger effect = lower value; double positive events: measured here: CD8+/vesicle+ event percentage.
In assay [7] the target is Integrin beta-1 (Homo sapiens) + Integrin alpha-4 (Homo sapiens) (UniProt P13612+P05556). The assay can be described thus: alpha4beta1 integrin LIBS antibody binding reduction – U937 cells, HUTS-21 mAb, flow cytometry, validation set, VLA-4 allosteric modulator project, pilot screen (AID 2674;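 active means inhibition above 50%, about 3 SD of the validation set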;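 further: antibody binding induced by the VLA-4 ligand LDV present at three times its Kd; 0% = LDV ligand with antibody and no compound and 100% = antibody without LDV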). Particulars: HUTS-21 LIBS mAb binding, at 6.7 µM, stronger effect = higher value, binding induced by LDV ligand.
Sequence of Integrin beta-1 (Homo sapiens) + Integrin alpha-4 (Homo sapiens) (P05556 whole entry, looked up): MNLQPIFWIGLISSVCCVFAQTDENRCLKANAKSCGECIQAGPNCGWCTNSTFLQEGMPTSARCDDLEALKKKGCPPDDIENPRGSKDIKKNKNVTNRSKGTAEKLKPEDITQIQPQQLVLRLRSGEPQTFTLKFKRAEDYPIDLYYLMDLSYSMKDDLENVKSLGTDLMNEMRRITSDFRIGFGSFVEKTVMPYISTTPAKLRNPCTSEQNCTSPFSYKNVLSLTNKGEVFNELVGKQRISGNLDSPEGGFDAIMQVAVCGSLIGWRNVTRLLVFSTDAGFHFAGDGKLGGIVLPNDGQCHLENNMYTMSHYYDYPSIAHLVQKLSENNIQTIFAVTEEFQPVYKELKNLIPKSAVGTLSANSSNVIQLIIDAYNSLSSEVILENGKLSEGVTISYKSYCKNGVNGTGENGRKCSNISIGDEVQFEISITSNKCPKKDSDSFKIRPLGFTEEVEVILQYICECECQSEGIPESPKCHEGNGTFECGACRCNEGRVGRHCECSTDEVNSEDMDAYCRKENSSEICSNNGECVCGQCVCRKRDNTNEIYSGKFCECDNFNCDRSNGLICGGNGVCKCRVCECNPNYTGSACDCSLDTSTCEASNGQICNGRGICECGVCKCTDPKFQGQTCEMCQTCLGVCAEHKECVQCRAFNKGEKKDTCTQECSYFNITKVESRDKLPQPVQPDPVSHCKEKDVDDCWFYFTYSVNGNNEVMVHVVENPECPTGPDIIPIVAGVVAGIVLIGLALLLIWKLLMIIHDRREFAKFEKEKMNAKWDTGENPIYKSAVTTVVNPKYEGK
Sequence of Integrin beta-1 (Homo sapiens) + Integrin alpha-4 (Homo sapiens) (P13612 whole entry, looked up): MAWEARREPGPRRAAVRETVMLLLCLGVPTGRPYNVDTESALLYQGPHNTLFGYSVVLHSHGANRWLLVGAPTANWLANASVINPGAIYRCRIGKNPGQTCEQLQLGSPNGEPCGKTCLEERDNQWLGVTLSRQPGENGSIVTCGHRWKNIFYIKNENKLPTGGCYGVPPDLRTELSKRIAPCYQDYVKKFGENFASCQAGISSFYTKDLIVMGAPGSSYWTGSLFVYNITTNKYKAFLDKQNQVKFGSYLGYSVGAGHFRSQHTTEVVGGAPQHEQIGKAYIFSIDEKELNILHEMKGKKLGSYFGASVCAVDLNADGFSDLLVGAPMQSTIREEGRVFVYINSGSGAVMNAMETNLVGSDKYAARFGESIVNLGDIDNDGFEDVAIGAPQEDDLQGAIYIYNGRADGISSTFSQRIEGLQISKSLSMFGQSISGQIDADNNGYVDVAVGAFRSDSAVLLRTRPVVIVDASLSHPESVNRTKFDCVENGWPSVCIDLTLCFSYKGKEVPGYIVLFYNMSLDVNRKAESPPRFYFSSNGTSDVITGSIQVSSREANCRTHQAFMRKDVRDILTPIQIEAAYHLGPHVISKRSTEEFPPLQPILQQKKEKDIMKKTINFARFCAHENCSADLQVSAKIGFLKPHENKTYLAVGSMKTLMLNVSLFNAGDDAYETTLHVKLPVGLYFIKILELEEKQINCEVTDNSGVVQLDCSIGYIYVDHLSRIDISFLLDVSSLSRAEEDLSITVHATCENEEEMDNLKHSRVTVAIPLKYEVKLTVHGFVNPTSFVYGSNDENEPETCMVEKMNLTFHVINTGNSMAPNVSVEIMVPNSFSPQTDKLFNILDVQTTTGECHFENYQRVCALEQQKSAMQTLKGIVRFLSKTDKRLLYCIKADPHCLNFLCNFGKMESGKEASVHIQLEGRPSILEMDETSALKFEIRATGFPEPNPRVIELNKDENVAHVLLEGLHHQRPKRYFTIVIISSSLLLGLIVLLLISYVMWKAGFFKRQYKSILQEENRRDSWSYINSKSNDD

Assay [8] can be described thus: calorie-restriction mimetic ROS inhibitors, yeast – validation compound set, pilot screen (AID 2706;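 active means superoxide response below 65% of plate, a cut near 3 SD across the whole screen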;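 further: yeast exposed to compound for one week at 30 degrees C before staining; 100% = mean of all compound wells on the same plate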). The settings on record: S. cerevisiae aging, superoxide DHE fluorescence; at 10 µM, stronger effect = lower value.
For assay [9], the target named is Beta-adrenergic receptor kinase 1 (Homo sapiens) (UniProt P25098). The assay can be described thus: GRK2 binders displacing RNA aptamer, biochemical, validation, human GRK2, bead flow cytometry (AID 488806;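 active means aptamer binding inhibition above 30%, about 3 SD of noise from non-fluorescent compounds; inactive means inhibition at or below 30%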). Particulars: bead-bound GRK2, FAM-aptamer displacement, at 10 µM, stronger effect = higher value.
Sequence of Beta-adrenergic receptor kinase 1 (Homo sapiens) (P25098 whole entry, looked up): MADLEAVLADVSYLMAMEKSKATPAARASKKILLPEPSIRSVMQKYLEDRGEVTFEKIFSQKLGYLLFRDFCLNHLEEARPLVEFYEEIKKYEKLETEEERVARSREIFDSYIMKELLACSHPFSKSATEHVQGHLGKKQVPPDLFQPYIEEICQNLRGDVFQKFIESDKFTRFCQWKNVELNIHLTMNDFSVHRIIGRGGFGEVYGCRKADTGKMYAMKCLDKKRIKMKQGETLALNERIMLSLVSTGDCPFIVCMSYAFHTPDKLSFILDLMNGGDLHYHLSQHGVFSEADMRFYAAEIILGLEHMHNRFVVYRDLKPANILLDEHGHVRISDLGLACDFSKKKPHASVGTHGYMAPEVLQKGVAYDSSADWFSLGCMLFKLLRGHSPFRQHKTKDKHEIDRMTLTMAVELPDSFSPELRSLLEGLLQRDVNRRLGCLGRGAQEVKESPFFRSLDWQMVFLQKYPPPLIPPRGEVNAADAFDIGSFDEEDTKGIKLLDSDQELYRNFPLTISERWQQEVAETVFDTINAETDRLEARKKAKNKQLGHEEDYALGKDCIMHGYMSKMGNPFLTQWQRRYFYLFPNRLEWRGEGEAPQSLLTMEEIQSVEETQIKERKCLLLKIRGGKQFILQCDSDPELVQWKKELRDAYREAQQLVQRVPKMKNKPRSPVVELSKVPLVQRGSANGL
Assay [10] has as its target AP-2 complex subunit beta (Homo sapiens) (UniProt P63010). The assay can be described thus: beta-arrestin/AP2 interaction blockers – biochemical, validation set, GST-AP2 beads, flow cytometry, pilot screen (AID 504541;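 active means inhibition above 54%, about 3 SD of non-fluorescent compounds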;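 further: AP2 carries R879A mutation and is captured from E. coli lysate; bead-bound FITC arrestin peptide fluorescence measuring arrestin peptide binding to AP2; 0% = DMSO wells and 100% = excess unlabeled arrestin peptide control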). The settings on record: FITC arrestin peptide, at 10 µM, stronger effect = higher value, AP2 beta2 appendage fragment, R879A mutant.
The nature of assay [11]: cytosolic pH regulators acting via V-ATPase – S. cerevisiae, pHLuorin, HTS validation (AID 504600; in the data active means response above about 15%;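 further: plate controls were DMSO for no effect and reference compound for full effect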). The settings on record: V-ATPase proton transport, at 10 µM, stronger effect = higher value.
Assay [12] deals with anti-desmoglein-3 scFv antibody binding to human DSG3. The assay can be described thus: blockers of pathogenic pemphigus antibody–desmoglein-3 binding – biochemical, validation compound set, bead-based, flow cytometry, pilot screen (AID 588368;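 active means binding below the plate cutoff, the plate median minus 3 SD, with a reading above zero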;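 further: signal is the median channel fluorescence of bead-bound GFP antibody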). Particulars: Protein G beads, DSG3-Fc, scFv-GFP binding, at 10 µM, stronger effect = lower value.
Assay [13] is described as follows: Nile Red efflux blockade in pump-expressing yeast – validation compound set, multiplex, phenotypic, pilot screen (AID 588506).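 Further: Nile Red retained in cells so higher fluorescence means more efflux inhibition; 0 = negative control wells and 1 = enniatin B 25 µM full block.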 Particulars: S. cerevisiae pump-expressing triplex, Nile Red efflux flow cytometry; at 10 µM; stronger effect = higher value; the pumps come from Candida albicans.
The target in assay [14] is ATP-binding cassette sub-family B member 6 (Homo sapiens) (UniProt Q9NP58). The assay can be described thus: blockers of ABCB6-driven porphyrin uptake – K562-ABCB6 cells, flow cytometry, validation set, pilot screen (AID 588550;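 active means inhibition above the screen-wide mean plus 3 SD, about 51%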;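 further: 0% = DMSO wells and 100% = benzethonium chloride 70 µM positive control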). The settings on record: K562-ABCB6 porphyrin accumulation, 1 h, at 10 µM, stronger effect = higher value.
Sequence of ATP-binding cassette sub-family B member 6 (Homo sapiens) (Q9NP58 whole entry, looked up): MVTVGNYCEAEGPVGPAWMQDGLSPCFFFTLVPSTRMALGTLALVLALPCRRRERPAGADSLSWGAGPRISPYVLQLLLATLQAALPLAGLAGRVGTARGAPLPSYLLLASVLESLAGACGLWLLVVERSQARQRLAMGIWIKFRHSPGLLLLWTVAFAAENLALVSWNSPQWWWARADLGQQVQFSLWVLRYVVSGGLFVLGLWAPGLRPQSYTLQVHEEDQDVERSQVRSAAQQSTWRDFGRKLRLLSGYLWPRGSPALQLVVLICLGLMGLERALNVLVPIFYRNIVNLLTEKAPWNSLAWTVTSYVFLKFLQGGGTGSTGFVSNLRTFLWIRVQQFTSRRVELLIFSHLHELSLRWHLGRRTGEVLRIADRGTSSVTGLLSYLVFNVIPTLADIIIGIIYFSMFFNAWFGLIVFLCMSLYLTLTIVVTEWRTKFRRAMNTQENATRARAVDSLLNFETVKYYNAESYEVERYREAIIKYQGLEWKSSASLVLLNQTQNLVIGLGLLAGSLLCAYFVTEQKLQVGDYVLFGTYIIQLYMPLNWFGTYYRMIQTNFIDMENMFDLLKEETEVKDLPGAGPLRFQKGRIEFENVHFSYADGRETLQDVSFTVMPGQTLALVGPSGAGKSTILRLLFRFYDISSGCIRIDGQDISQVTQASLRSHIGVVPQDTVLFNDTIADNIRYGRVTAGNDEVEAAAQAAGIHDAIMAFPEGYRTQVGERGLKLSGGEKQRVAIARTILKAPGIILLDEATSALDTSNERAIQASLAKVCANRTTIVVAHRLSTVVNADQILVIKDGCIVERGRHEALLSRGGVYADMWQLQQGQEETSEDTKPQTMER
Assay [15] is described as follows: AML differentiation inducers, ER-HoxA9 marrow cells – cell-based, GFP/MAC1 double positive, flow cytometry, validation set, primary screen (AID 588685;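 active means differentiation response of at least 50%, scaled between solvent and reference control, from cells with both markers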;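 further: compound exposure lasts four days before antibody staining and flow analysis; 0% = DMSO wells and 100% = 5 µM fulvestrant positive control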). Particulars: stronger effect = higher value, normalized: vehicle 0, fulvestrant 100.
For assay [16], the target named is Beta-2 adrenergic receptor (Homo sapiens) (UniProt P07550). Put plainly: agonist-induced loss of surface beta2AR – cell-based, FAP fluorogen, flow cytometry, validation set, pilot screen (AID 504459;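 active means percent response above 42, roughly 3 SD of non-fluorescent test compounds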;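 further: agonist-driven loss of surface beta2AR via internalization measured by FAP dye flow cytometry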). The settings on record: Am2.2-beta2AR cells, at 10 µM, stronger effect = higher value.
Sequence of Beta-2 adrenergic receptor (Homo sapiens) (P07550 whole entry, looked up): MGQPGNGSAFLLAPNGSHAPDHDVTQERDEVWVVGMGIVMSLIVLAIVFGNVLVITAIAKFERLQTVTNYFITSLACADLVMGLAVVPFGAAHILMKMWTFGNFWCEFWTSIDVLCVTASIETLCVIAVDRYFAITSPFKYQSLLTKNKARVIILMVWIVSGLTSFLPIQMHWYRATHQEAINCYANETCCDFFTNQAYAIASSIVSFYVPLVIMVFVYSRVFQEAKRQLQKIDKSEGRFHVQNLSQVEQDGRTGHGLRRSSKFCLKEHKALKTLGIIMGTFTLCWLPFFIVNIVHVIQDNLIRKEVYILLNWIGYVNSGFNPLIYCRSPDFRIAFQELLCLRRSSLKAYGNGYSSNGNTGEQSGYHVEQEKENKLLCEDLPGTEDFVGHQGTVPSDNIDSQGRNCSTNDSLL

Sequence of AP-2 complex subunit beta (Homo sapiens) (P63010 whole entry, looked up, the tested form may be a part, one chain of several): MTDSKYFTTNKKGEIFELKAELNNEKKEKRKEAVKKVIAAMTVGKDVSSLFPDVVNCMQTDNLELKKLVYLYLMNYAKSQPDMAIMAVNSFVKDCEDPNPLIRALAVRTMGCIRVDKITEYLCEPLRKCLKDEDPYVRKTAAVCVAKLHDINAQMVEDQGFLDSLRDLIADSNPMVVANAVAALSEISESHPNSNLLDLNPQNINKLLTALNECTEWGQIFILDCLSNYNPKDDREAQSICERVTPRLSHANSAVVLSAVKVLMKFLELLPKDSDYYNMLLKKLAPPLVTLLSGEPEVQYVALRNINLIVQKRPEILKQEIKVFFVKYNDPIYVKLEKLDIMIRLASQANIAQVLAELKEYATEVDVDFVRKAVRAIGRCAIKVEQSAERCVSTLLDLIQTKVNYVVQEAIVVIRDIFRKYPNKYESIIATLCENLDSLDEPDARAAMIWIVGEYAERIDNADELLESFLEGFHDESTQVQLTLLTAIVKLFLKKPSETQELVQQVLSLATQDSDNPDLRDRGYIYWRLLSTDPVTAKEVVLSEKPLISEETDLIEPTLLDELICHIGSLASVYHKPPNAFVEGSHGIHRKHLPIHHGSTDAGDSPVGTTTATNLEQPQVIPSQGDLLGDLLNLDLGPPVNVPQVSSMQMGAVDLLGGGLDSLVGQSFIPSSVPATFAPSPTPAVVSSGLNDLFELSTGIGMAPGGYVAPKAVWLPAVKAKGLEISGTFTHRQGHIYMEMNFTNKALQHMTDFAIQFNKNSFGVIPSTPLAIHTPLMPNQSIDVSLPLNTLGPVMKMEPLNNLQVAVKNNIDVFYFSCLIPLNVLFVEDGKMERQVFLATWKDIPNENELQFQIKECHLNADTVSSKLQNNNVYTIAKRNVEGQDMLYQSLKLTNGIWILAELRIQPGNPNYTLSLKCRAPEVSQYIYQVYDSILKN

In the case of `CC(C)NNC(=O)c1ccncc1`, the percent of DMSO control GFP in assay [1] was 100% (inactive). For the same molecule, the GFP response vs DMSO in [2] is 101% (inactive); in assay [4], 114% (inactive). Also, the percent response of DMSO control in [3] is 107% (inactive). Besides, the GFP response, % of DMSO in assay [5] was 111% (inactive). In assay [6], this molecule came in with a double positive events of 55.2%. Moreover, the vesicle binding response in assay [6] is 178% (inactive). For the same molecule, the figures for the inhibition in assay [7], in assay [10] and in assay [14] were -7.7% (inactive), -13.9% (inactive) and 3% (inactive), respectively. Moreover, the superoxide response (% of plate) in assay [8] is 101% (inactive). The aptamer binding inhibition in [9] was 2% (inactive). The response in assay [11] was -0.37% (inactive). In [12], the binding (% of control) was 98.7% (inactive). Besides, the efflux inhibition (fraction of control) in [13] is 0.22 (inactive). Moreover, in assay [15], the differentiation response is -26% (inactive).
Turning to `O=C(/C=C/c1ccco1)N1CCN(c2ccccc2)CC1`, the percent of DMSO control GFP in assay [1] is 103% (inactive). Further, the GFP response vs DMSO is 90.8% (inactive) in assay [2] and 86.3% (inactive) in [4]. The percent response of DMSO control in assay [3] is 107% (inactive). Also, the GFP response, % of DMSO in assay [5] is 92.7% (inactive). The same molecule showed a double positive events in assay [6] of 56.2%. Besides, the vesicle binding response in assay [6] was 210% (inactive). Moreover, the results for the inhibition in assay [7], in [10] and in assay [14] were 8.15% (inactive), 6.32% (inactive) and 5% (inactive), respectively. In [8], the superoxide response (% of plate) is 89% (inactive). In [9], the aptamer binding inhibition was 1% (inactive). Further, the response in [11] is 5.81% (inactive). In assay [12], the binding (% of control) was 101% (inactive). For the same molecule, the efflux inhibition (fraction of control) in assay [13] was -0.09 (inactive). Besides, in [15], the differentiation response was -19.6% (inactive).
On to `CCOC(=O)C1(CCCc2ccccc2)CCN(C2CCN(C(C)=O)CC2)CC1`, for which the percent of DMSO control GFP in assay [1] was 97.1% (inactive). The GFP response vs DMSO in assay [2] was 101% (inactive); in assay [4], 92.3% (inactive). The percent response of DMSO control in [3] is 99.8% (inactive). The GFP response, % of DMSO in [5] is 92.4% (inactive). In addition, the double positive events in assay [6] worked out at 52%. In assay [6], the vesicle binding response is 138% (inactive). For the same molecule, the inhibition (usually the relative decrease from the control value, in per cent) in assay [7] is -12.4% (inactive); in assay [10], 12.5% (inactive); in assay [14] it was 9% (inactive). Further, the superoxide response (% of plate) in assay [8] was 103% (inactive). Also, the aptamer binding inhibition in [9] was 9% (inactive). Moreover, the response in assay [11] was -6.58% (inactive). Moreover, the binding (% of control) in assay [12] was 109% (inactive). Moreover, the efflux inhibition (fraction of control) in assay [13] was 0.37 (inactive). Also, in [15], the differentiation response was -13.1% (inactive).
For the molecule `CC(=O)OCC(=O)C1=CCC2C3CCC4=CC(=O)C=CC4(C)C3(F)C(OC(C)=O)CC12C` (stereo unspecified), in assay [1], the percent of DMSO control GFP was 99.8% (inactive). In addition, the values for the GFP response vs DMSO in assay [2] and in [4] were 101% (inactive) and 84.3% (inactive), respectively. Also, the percent response of DMSO control in assay [3] was 106% (inactive). For the same molecule, in assay [5], the GFP response, % of DMSO was 105% (inactive). The molecule also registered a double positive events in assay [6] of 59%. Also, the vesicle binding response in assay [6] is 180% (inactive). Further, the inhibition in assay [7] was 6.29% (inactive); in assay [10], -3.56% (inactive); in [14], 9% (inactive). Also, in assay [8], the superoxide response (% of plate) was 87.6% (inactive). In addition, the aptamer binding inhibition in [9] was 7% (inactive). In addition, in assay [11], the response was 6.47% (inactive). For the same molecule, in assay [12], the binding (% of control) is 96.2% (inactive). In addition, in [13], the efflux inhibition (fraction of control) is 0.18 (inactive). Further, in [15], the differentiation response is -11.5% (inactive).
In the case of `O=c1c(-c2ccc3c(c2)OCCO3)coc2cc(OC3OC(CO)C(O)C(O)C3O)ccc12` (stereo unspecified), the percent of DMSO control GFP in assay [1] was 103% (inactive). Besides, the results for the GFP response vs DMSO in assay [2] and in assay [4] were 101% (inactive) and 90.3% (inactive), respectively. The percent response of DMSO control in assay [3] is 106% (inactive). In addition, the GFP response, % of DMSO in assay [5] was 103% (inactive). In [6], this molecule had a double positive events of 63.1%. The vesicle binding response in assay [6] was 127% (inactive). Also, the inhibition in [7] is 1.62% (inactive); in assay [10] it was -2.44% (inactive); in [14], 8% (inactive). For the same molecule, the superoxide response (% of plate) in assay [8] is 93.4% (inactive). In addition, in assay [9], the aptamer binding inhibition was 6% (inactive). Moreover, the response in assay [11] was -2.72% (inactive). The binding (% of control) in assay [12] was 102% (inactive). In assay [13], the efflux inhibition (fraction of control) is -0.28 (inactive). Further, the differentiation response in assay [15] was -14.7% (inactive).
For the molecule `CN(C)CCOC(C)(c1ccccc1)c1ccccn1` (stereo unspecified), the percent of DMSO control GFP in assay [1] was 100% (inactive). For the same molecule, the GFP response vs DMSO in assay [2] is 104% (inactive); in assay [4], 83.5% (inactive). In addition, the percent response of DMSO control in assay [3] was 93.1% (inactive). The GFP response, % of DMSO in assay [5] was 93.7% (inactive). The molecule further displayed a double positive events in assay [6] of 63.3%. For the same molecule, in assay [6], the vesicle binding response was 129% (inactive). The values for the inhibition in assay [7], in assay [10] and in assay [14] were -1.49% (inactive), 13.9% (inactive) and 6% (inactive), respectively. In [9], the aptamer binding inhibition was 2% (inactive). Also, the response in assay [16] is 2.25% (inactive); in assay [11], -1.19% (inactive). The binding (% of control) in assay [12] is 106% (inactive). Also, in assay [13], the efflux inhibition (fraction of control) is 0.74 (active). In addition, the differentiation response in assay [15] is 13.9% (inactive).
